Test results published in paper PMC11006913.

How the values were obtained:
Experiment in all cases: PBM; 200 nM protein, PBS
Details in all cases: dsDNA, one strand shown
SHOX [1] = molecular target: SHOX (Homo sapiens, UniProt O15266 103-189)
SHOX [2] = molecular target: SHOX (Homo sapiens, UniProt O15266 103-189, R173C)
HOXB9 [3] = molecular target: HOXB9 (Homo sapiens, UniProt P17482 171-250, T197M)
HOXC9 [4] = molecular target: HOXC9 (Homo sapiens, UniProt P31274 178-260, K195R)
VENTX = molecular target: T1, VENTX (Homo sapiens, UniProt O95231 78-163)
T1 sequence: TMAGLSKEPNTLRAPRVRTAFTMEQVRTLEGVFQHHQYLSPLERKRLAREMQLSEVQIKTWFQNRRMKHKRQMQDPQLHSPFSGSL

HOXA7 [5] = molecular target: HOXA7 (Homo sapiens, UniProt P31268 116-202)
HOXC10 [6] = molecular target: HOXC10 (Homo sapiens, UniProt Q9NYD6 254-340)
PAX4 = molecular target: T2, PAX4 (Homo sapiens, UniProt O43316 9-242, R200K)
T2 sequence: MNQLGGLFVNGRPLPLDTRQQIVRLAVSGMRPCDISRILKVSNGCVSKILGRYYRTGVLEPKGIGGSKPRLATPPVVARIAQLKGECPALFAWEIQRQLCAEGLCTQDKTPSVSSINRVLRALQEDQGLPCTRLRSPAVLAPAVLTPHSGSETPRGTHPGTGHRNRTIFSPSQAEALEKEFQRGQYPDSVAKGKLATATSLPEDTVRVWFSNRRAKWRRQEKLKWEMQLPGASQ

HOXB6 [7] = molecular target: HOXB6 (Homo sapiens, UniProt P17509 132-218, K202E)
HOXB9 [8] = molecular target: HOXB9 (Homo sapiens, UniProt P17482 171-250)
HOXC9 [9] = molecular target: HOXC9 (Homo sapiens, UniProt P31274 178-260)
HOXD13 [10] = molecular target: HOXD13 (Homo sapiens, UniProt P35453 263-343, T313R)
HOXC9 [11] = molecular target: HOXC9 (Homo sapiens, UniProt P31274 178-260, R193K)
HOXD13 [12] = molecular target: HOXD13 (Homo sapiens, UniProt P35453 263-343)
HOXC10 [13] = molecular target: HOXC10 (Homo sapiens, UniProt Q9NYD6 254-340, K271E)
HOXD13 [14] = molecular target: HOXD13 (Homo sapiens, UniProt P35453 263-343, T313A)
HOXB9 [15] = molecular target: HOXB9 (Homo sapiens, UniProt P17482 171-250, R186Q)
HOXC9 [16] = molecular target: HOXC9 (Homo sapiens, UniProt P31274 178-260, R222W)
HOXA7 [17] = molecular target: HOXA7 (Homo sapiens, UniProt P31268 116-202, W177C)
HOXB6 [18] = molecular target: HOXB6 (Homo sapiens, UniProt P17509 132-218)
Sequence of HOXB6 (Homo sapiens, UniProt P17509 132-218) (P17509 132-218): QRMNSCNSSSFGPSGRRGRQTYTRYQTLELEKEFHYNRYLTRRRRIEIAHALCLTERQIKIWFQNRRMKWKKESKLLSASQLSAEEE

Sequence of HOXA7 (Homo sapiens, UniProt P31268 116-202, W177C) (P31268 116-202 W177C): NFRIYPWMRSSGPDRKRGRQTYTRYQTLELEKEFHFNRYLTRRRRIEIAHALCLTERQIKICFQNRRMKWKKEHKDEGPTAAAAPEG
Sequence of HOXD13 (Homo sapiens, UniProt P35453 263-343, T313A) (P35453 263-343 T313A): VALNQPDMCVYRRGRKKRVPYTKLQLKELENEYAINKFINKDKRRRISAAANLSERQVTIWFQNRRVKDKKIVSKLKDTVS
Sequence of HOXC9 (Homo sapiens, UniProt P31274 178-260) (P31274 178-260): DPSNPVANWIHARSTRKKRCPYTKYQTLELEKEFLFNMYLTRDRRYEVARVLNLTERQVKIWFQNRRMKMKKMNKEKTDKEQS
Sequence of HOXA7 (Homo sapiens, UniProt P31268 116-202) (P31268 116-202): as the sequence (P31268 116-202 W177C) above, with C62W counted along it
Sequence of HOXB9 (Homo sapiens, UniProt P17482 171-250) (P17482 171-250): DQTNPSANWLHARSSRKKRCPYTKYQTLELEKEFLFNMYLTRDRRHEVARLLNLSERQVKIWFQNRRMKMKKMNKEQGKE
Sequence of SHOX (Homo sapiens, UniProt O15266 103-189, R173C) (O15266 103-189 R173C): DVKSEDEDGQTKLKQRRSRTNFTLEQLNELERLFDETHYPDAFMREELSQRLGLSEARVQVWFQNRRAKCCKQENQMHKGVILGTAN
Sequence of HOXB9 (Homo sapiens, UniProt P17482 171-250, R186Q) (P17482 171-250 R186Q): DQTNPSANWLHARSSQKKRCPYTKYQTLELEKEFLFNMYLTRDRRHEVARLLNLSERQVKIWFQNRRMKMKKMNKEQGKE
Sequence of HOXC9 (Homo sapiens, UniProt P31274 178-260, R222W) (P31274 178-260 R222W): as the sequence (P31274 178-260) above, with R45W counted along it
Sequence of HOXC9 (Homo sapiens, UniProt P31274 178-260, K195R) (P31274 178-260 K195R): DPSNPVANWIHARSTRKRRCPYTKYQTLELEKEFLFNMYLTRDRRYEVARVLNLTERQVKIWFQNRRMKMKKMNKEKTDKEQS
Sequence of HOXB9 (Homo sapiens, UniProt P17482 171-250, T197M) (P17482 171-250 T197M): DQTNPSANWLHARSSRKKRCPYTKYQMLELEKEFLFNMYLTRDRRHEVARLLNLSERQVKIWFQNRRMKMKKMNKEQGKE
Sequence of HOXC9 (Homo sapiens, UniProt P31274 178-260, R193K) (P31274 178-260 R193K): as the sequence (P31274 178-260) above, with R16K counted along it
Sequence of SHOX (Homo sapiens, UniProt O15266 103-189) (O15266 103-189): as the sequence (O15266 103-189 R173C) above, with C71R counted along it
Sequence of HOXD13 (Homo sapiens, UniProt P35453 263-343) (P35453 263-343): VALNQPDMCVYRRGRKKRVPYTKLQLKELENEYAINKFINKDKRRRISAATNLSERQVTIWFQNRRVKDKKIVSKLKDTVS
Sequence of HOXC10 (Homo sapiens, UniProt Q9NYD6 254-340, K271E) (Q9NYD6 254-340 K271E): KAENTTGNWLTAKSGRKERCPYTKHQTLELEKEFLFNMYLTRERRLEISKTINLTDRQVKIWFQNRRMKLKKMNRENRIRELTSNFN
Sequence of HOXC10 (Homo sapiens, UniProt Q9NYD6 254-340) (Q9NYD6 254-340): as the sequence (Q9NYD6 254-340 K271E) above, with E18K counted along it
Sequence of HOXB6 (Homo sapiens, UniProt P17509 132-218, K202E) (P17509 132-218 K202E): as the sequence (P17509 132-218) above, with K71E counted along it
Sequence of HOXD13 (Homo sapiens, UniProt P35453 263-343, T313R) (P35453 263-343 T313R): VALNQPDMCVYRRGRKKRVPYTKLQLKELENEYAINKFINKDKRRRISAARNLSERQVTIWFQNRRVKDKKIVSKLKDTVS

AGCCTGGG
binding signal (SHOX [1]): 7.06 upbm affinity estimate (log intensity, higher = more binding, comparable within an allelic series)
binding signal (SHOX [2]): 7.22 upbm affinity estimate (log intensity, higher = more binding, comparable within an allelic series)

CTCATTAA
binding signal (SHOX [1]): 11.5 upbm affinity estimate (log intensity, higher = more binding, comparable within an allelic series)
binding signal (HOXB9 [3]): 10.1 upbm affinity estimate (log intensity, higher = more binding, comparable within an allelic series)
binding signal (HOXC9 [4]): 12.5 upbm affinity estimate (log intensity, higher = more binding, comparable within an allelic series)
binding signal (VENTX): 12.8 upbm affinity estimate (log intensity, higher = more binding, comparable within an allelic series)
binding signal (HOXA7 [5]): 11.5 upbm affinity estimate (log intensity, higher = more binding, comparable within an allelic series)
binding signal (HOXC10 [6]): 12.2 upbm affinity estimate (log intensity, higher = more binding, comparable within an allelic series)
binding signal (PAX4): 11.6 upbm affinity estimate (log intensity, higher = more binding, comparable within an allelic series)
binding signal (HOXB6 [7]): 9.97 upbm affinity estimate (log intensity, higher = more binding, comparable within an allelic series)
binding signal (HOXB9 [8]): 11.8 upbm affinity estimate (log intensity, higher = more binding, comparable within an allelic series)
binding signal (HOXC9 [9]): 12.6 upbm affinity estimate (log intensity, higher = more binding, comparable within an allelic series)
binding signal (HOXD13 [10]): 10.7 upbm affinity estimate (log intensity, higher = more binding, comparable within an allelic series)
binding signal (SHOX [2]): 9.2 upbm affinity estimate (log intensity, higher = more binding, comparable within an allelic series)
binding signal (HOXC9 [11]): 12.5 upbm affinity estimate (log intensity, higher = more binding, comparable within an allelic series)
binding signal (HOXD13 [12]): 11.9 upbm affinity estimate (log intensity, higher = more binding, comparable within an allelic series)
binding signal (HOXC10 [13]): 12 upbm affinity estimate (log intensity, higher = more binding, comparable within an allelic series)
binding signal (HOXD13 [14]): 11.7 upbm affinity estimate (log intensity, higher = more binding, comparable within an allelic series)
binding signal (HOXB9 [15]): 11.5 upbm affinity estimate (log intensity, higher = more binding, comparable within an allelic series)
binding signal (HOXC9 [16]): 10.9 upbm affinity estimate (log intensity, higher = more binding, comparable within an allelic series)
binding signal (HOXA7 [17]): 8.81 upbm affinity estimate (log intensity, higher = more binding, comparable within an allelic series)
binding signal (HOXB6 [18]): 11.9 upbm affinity estimate (log intensity, higher = more binding, comparable within an allelic series)

GACGCCGC
binding signal (PAX4): 9.17 upbm affinity estimate (log intensity, higher = more binding, comparable within an allelic series)

CGCAGGCG
binding signal (SHOX [1]): 7.28 upbm affinity estimate (log intensity, higher = more binding, comparable within an allelic series)
binding signal (SHOX [2]): 7.07 upbm affinity estimate (log intensity, higher = more binding, comparable within an allelic series)

CGTCCCGC
binding signal (HOXB9 [3]): 8.41 upbm affinity estimate (log intensity, higher = more binding, comparable within an allelic series)
binding signal (VENTX): 7.89 upbm affinity estimate (log intensity, higher = more binding, comparable within an allelic series)
binding signal (HOXA7 [5]): 8.5 upbm affinity estimate (log intensity, higher = more binding, comparable within an allelic series)
binding signal (PAX4): 9.13 upbm affinity estimate (log intensity, higher = more binding, comparable within an allelic series)
binding signal (HOXB9 [8]): 8.35 upbm affinity estimate (log intensity, higher = more binding, comparable within an allelic series)
binding signal (HOXB9 [15]): 8.38 upbm affinity estimate (log intensity, higher = more binding, comparable within an allelic series)
binding signal (HOXA7 [17]): 8.32 upbm affinity estimate (log intensity, higher = more binding, comparable within an allelic series)

GACTCGGC
binding signal (SHOX [1]): 7.16 upbm affinity estimate (log intensity, higher = more binding, comparable within an allelic series)
binding signal (SHOX [2]): 7.19 upbm affinity estimate (log intensity, higher = more binding, comparable within an allelic series)

CCGCAAGG
binding signal (SHOX [1]): 7.17 upbm affinity estimate (log intensity, higher = more binding, comparable within an allelic series)
binding signal (HOXD13 [10]): 9.53 upbm affinity estimate (log intensity, higher = more binding, comparable within an allelic series)
binding signal (SHOX [2]): 7.2 upbm affinity estimate (log intensity, higher = more binding, comparable within an allelic series)
binding signal (HOXD13 [12]): 9.5 upbm affinity estimate (log intensity, higher = more binding, comparable within an allelic series)
binding signal (HOXD13 [14]): 9.67 upbm affinity estimate (log intensity, higher = more binding, comparable within an allelic series)

CGAGGGTC
binding signal (HOXC9 [4]): 9.55 upbm affinity estimate (log intensity, higher = more binding, comparable within an allelic series)
binding signal (PAX4): 8.99 upbm affinity estimate (log intensity, higher = more binding, comparable within an allelic series)
binding signal (HOXC9 [9]): 9.61 upbm affinity estimate (log intensity, higher = more binding, comparable within an allelic series)
binding signal (HOXC9 [11]): 9.61 upbm affinity estimate (log intensity, higher = more binding, comparable within an allelic series)
binding signal (HOXC9 [16]): 9.69 upbm affinity estimate (log intensity, higher = more binding, comparable within an allelic series)

CAGGGGGC
binding signal (SHOX [1]): 7.1 upbm affinity estimate (log intensity, higher = more binding, comparable within an allelic series)
binding signal (VENTX): 8.14 upbm affinity estimate (log intensity, higher = more binding, comparable within an allelic series)
binding signal (SHOX [2]): 7.01 upbm affinity estimate (log intensity, higher = more binding, comparable within an allelic series)

CATTAATG
binding signal (HOXB9 [3]): 10.3 upbm affinity estimate (log intensity, higher = more binding, comparable within an allelic series)
binding signal (HOXC9 [4]): 12.8 upbm affinity estimate (log intensity, higher = more binding, comparable within an allelic series)
binding signal (VENTX): 12.5 upbm affinity estimate (log intensity, higher = more binding, comparable within an allelic series)
binding signal (HOXA7 [5]): 12 upbm affinity estimate (log intensity, higher = more binding, comparable within an allelic series)
binding signal (HOXC10 [6]): 12.3 upbm affinity estimate (log intensity, higher = more binding, comparable within an allelic series)
binding signal (PAX4): 11.8 upbm affinity estimate (log intensity, higher = more binding, comparable within an allelic series)
binding signal (HOXB6 [7]): 10.3 upbm affinity estimate (log intensity, higher = more binding, comparable within an allelic series)
binding signal (HOXB9 [8]): 12.1 upbm affinity estimate (log intensity, higher = more binding, comparable within an allelic series)
binding signal (HOXC9 [9]): 12.9 upbm affinity estimate (log intensity, higher = more binding, comparable within an allelic series)
binding signal (HOXC9 [11]): 12.8 upbm affinity estimate (log intensity, higher = more binding, comparable within an allelic series)
binding signal (HOXC10 [13]): 12.2 upbm affinity estimate (log intensity, higher = more binding, comparable within an allelic series)
binding signal (HOXD13 [14]): 11.6 upbm affinity estimate (log intensity, higher = more binding, comparable within an allelic series)
binding signal (HOXB9 [15]): 11.9 upbm affinity estimate (log intensity, higher = more binding, comparable within an allelic series)
binding signal (HOXC9 [16]): 11 upbm affinity estimate (log intensity, higher = more binding, comparable within an allelic series)
binding signal (HOXA7 [17]): 8.9 upbm affinity estimate (log intensity, higher = more binding, comparable within an allelic series)
binding signal (HOXB6 [18]): 12.4 upbm affinity estimate (log intensity, higher = more binding, comparable within an allelic series)

CGGGAGAG
binding signal (SHOX [1]): 6.89 upbm affinity estimate (log intensity, higher = more binding, comparable within an allelic series)
binding signal (HOXB9 [3]): 8.56 upbm affinity estimate (log intensity, higher = more binding, comparable within an allelic series)
binding signal (HOXB9 [8]): 8.56 upbm affinity estimate (log intensity, higher = more binding, comparable within an allelic series)
binding signal (SHOX [2]): 7.16 upbm affinity estimate (log intensity, higher = more binding, comparable within an allelic series)
binding signal (HOXB9 [15]): 8.56 upbm affinity estimate (log intensity, higher = more binding, comparable within an allelic series)
